# Laboratory results as given in PubChem BioAssay (NCI).
# About 79,000 compounds went through this panel and 15% of them were active in at least one assay; those are over-represented in the sample as a whole. Values without a mark were called inactive. The source made the active and inactive calls. Rule as the data show it: active = growth inhibition above about 70%; inactive = the rest.
# Experiments:
# [1] = NCI Yeast Anticancer Drug Screen. Data for the rad50 strain (AID 155);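 also: 0% = growth of vehicle-only cultures of the same strain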; conditions: S. cerevisiae rad50 strain growth inhibition, active compounds read high
# Procedure, shortened: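 Genetically altered yeast (DNA repair pathway); compound treatment; growth inhibition vs vehicle ctrl.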
# [2] = NCI Yeast Anticancer Drug Screen. Data for the mec2-1 strain (AID 157); conditions: S. cerevisiae mec2-1 strain, active compounds read high
# Procedure, shortened: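 Each compound was tested on mec2-1 yeast, a strain altered in DNA damage repair or cell cycle control. Growth inhibition is reported relative to vehicle.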
# [3] = NCI Yeast Anticancer Drug Screen. Data for the sgs1 mgt1 strain (AID 161);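 also: 0% = growth of cultures given vehicle only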; conditions: S. cerevisiae sgs1 mgt1 strain, active compounds read high
# Procedure, shortened: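 Genetically altered yeast, compound exposure, growth inhibition relative to vehicle.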
# [4] = NCI Yeast Anticancer Drug Screen. Data for the cln2 rad14 strain (AID 165);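 also: 0% = growth equal to vehicle treated cultures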; conditions: S. cerevisiae cln2 rad14 strain, active compounds read high
# Procedure, shortened: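 Test compounds were added to cln2 rad14 yeast cultures; inhibition of growth was then determined by comparison with vehicle treatment.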
# [5] = NCI Yeast Anticancer Drug Screen. Data for the bub3 strain (AID 167); conditions: S. cerevisiae bub3 mutant strain, active compounds read high
# Procedure, shortened: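 Yeast carrying a defined mutation is treated with each compound, and growth is compared with that of vehicle-exposed cells to give inhibition.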
# [6] = NCI Yeast Anticancer Drug Screen. Data for the mlh1 rad18 strain (AID 175); conditions: S. cerevisiae mlh1 rad18 strain growth inhibition, active compounds read high
# Procedure, shortened: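 Inhibition values reflect reduced growth of mutant yeast versus vehicle-treated controls following compound exposure; the mutations affect DNA damage repair.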
# [7] = at 5.0 µM (retest, dose inferred, filed as 0.5)
# [8] = at 50.0 µM (retest, dose inferred, filed as 5.0)
SMILES,"growth inhibition [1, 7]","growth inhibition [1, 8]",growth inhibition ([1]; at 50.0 µM),"growth inhibition [2, 7]","growth inhibition [2, 8]",growth inhibition ([2]; at 50.0 µM),"growth inhibition [3, 7]","growth inhibition [3, 8]",growth inhibition ([3]; at 50.0 µM),"growth inhibition [4, 7]","growth inhibition [4, 8]",growth inhibition ([4]; at 50.0 µM),"growth inhibition [5, 7]","growth inhibition [5, 8]",growth inhibition ([5]; at 50.0 µM),"growth inhibition [6, 7]","growth inhibition [6, 8]",growth inhibition ([6]; at 50.0 µM)
O=C1c2ccccc2C2N1CCCN2C(=O)c1sc2ccccc2c1Cl (stereo not given),49%,98% (active),90% (active),30%,99% (active),92% (active),29%,99% (active),92.8% (active),28%,96% (active),90.3% (active),35%,98% (active),92% (active),44%,98% (active),90.5% (active)
COc1ccc2c(c1)CCc1c(-c3noc4c3CCc3cc(OC)ccc3-4)noc1-2,-7%,-15%,9.65%,5%,19%,19%,4%,-2%,-0.9%,11%,9%,53.5%,-2%,2%,-7.75%,-2%,10%,54.2%
COc1ccccc1C1c2cc3c(cc2OC(C)(O)C1C)OCO3 (stereo not given),-5%,60%,85% (active),-4%,49%,58.4%,1%,61%,86.3% (active),-3%,53%,74.2% (active),0%,49%,66.8%,0%,75% (active),85.5% (active)
CCCCCCCCCCCCCCNC(=O)C[N+](C)(C)Cc1ccccc1,99% (active),99% (active),99.5% (active),99% (active),100% (active),99.7% (active),99% (active),99% (active),99.3% (active),99% (active),99% (active),99.5% (active),99% (active),99% (active),99.4% (active),99% (active),99% (active),99.6% (active)
O=C(Nc1ccc(Cl)cc1Cl)OC(Cn1cncn1)c1ccc(Cl)cc1Cl (stereo not given),71% (active),71% (active),91.2% (active),67%,67%,91.4% (active),77% (active),77% (active),90.5% (active),66%,66%,88.7% (active),72% (active),72% (active),92.5% (active),77% (active),77% (active),90.5% (active)
CC(=O)OCc1c2ccccc2c(C)c2c1cc(F)c1ccccc12,35%,87% (active),98.2% (active),25%,89% (active),98.8% (active),52%,90% (active),98.1% (active),14%,85% (active),98.2% (active),15%,86% (active),98.5% (active),40%,88% (active),98.2% (active)
Cc1cccc(NC(=O)CCc2ccc(Cl)cc2)n1,2%,1%,6.3%,-17%,-6%,2.55%,2%,13%,0.2%,-6%,-15%,41.8%,-1%,0%,9.9%,8%,-7%,-2.8%
CC(=O)Oc1ccc(C(C)(C)CC(C)(C)C)cc1,-1%,62%,72.2% (active),-1%,41%,95.3% (active),-1%,26%,94.8% (active),-3%,42%,86.3% (active),0%,55%,85.8% (active),-1%,42%,89.5% (active)
Clc1ccc(CNc2ccc(Cl)c(Cl)c2)cc1,8%,95% (active),97.8% (active),36%,97% (active),98.2% (active),11%,97% (active),98.2% (active),-10%,91% (active),97.7% (active),2%,96% (active),97.5% (active),15%,95% (active),97% (active)
O=C(Nc1ccccc1)c1ccc([N+](=O)[O-])o1,12%,83% (active),96.3% (active),3%,73% (active),95.7% (active),9%,82% (active),98.6% (active),-2%,31%,80.2% (active),2%,79% (active),91.4% (active),24%,91% (active),98.5% (active)
